The values that follow come from PubChem BioAssay (NCATS).

Inconclusive results are not listed. Calls of active or inactive are those of the source. Calls come from the whole dose curve; as a rule, active = well fitted inhibition curve with a large enough effect; inconclusive = small, poorly fitted or top-dose-only effect; inactive = flat fitted curve, though single readings scatter.
Potency is the fitted concentration of half-maximal effect.

The subject of the first experiment is DIV17. The experiment in a line: qHTS profiling for inhibitors of Plasmodium falciparum proliferation (AID 504749).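 For activity, negative = inhibition: 0% = DMSO vehicle and full inhibition = artemisinin control.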 Note: nearly all actives have a fitted effect of over 60% in size. The settings on record: P. falciparum in erythrocytes, SYBR Green DNA, 72 h; series mostly up to 28.7 µM; activity, negative = inhibition: at the top concentration. In outline: (§1)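 Each compound contacts P. falciparum-infected red blood cells for 72 h at 37 C; lysis buffer (Tris, EDTA, saponin, Triton X, SYBR Green I) is added and fluorescence measured next morning; values normalized to controls.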
Take `CC(C)(C)CC(C)(C)c1ccc(O)c(-n2nc3ccccc3n2)c1`: the Potency was 13.5 µM (active). Turning to `Cc1ccc(-c2ncc(Cl)cc2-c2ccc(S(C)(=O)=O)cc2)cn1`, the Potency was 15.1 µM (active). On the same count and under the same terms, then `NCCNc1cccc2ccccc12`, with 15.1 µM (active); and `CNCCCCOc1ccccc1Cc1ccccc1`, with 1.9 µM (active). Regarding `CN1CCN(c2cc3c(cc2F)c(=O)c(C(=O)O)cn3-c2ccc(F)cc2)CC1`, the “activity, negative = inhibition” value is -8.18% (inactive). As to `Oc1c(Cl)cc(Cl)c(Cl)c1Cc1c(O)c(Cl)cc(Cl)c1Cl`, the Potency is 12 µM (active). On the same count and under the same terms, then `CCOCCn1c(N2CCCN(C)CC2)nc2ccccc21`, with 7.57 µM (active); and `CCN(CC)CCOc1ccc2c(c1)C(=O)c1cc(OCCN(CC)CC)ccc1-2`, with 9.53 µM (active).

Turning to `NC1CCN(c2nc3c(cc2F)c(=O)c(C(=O)O)cn3-c2ccc(F)cc2F)C1` (stereo not given), the “activity, negative = inhibition” value was -12.4% (inactive). In the case of `CN1CCN(c2c(F)cc3c(=O)c(C(=O)O)cn4c3c2SCC4)CC1`, the “activity, negative = inhibition” value is -14.4% (inactive). `CCN(CC)CCOc1ccccc1C(=O)CCc1ccccc1`: the Potency was 7.57 µM (active). For the compound `CC1CCc2c(N3CCC(O)CC3)c(F)cc3c(=O)c(C(=O)O)cn1c23` (stereo not given), the “activity, negative = inhibition” value is -18.4% (inactive). Consider `CC(C)(Cc1c[nH]c2ccccc12)NCC(O)COc1ccccc1C#N` (stereo not given), for which the Potency was 9.53 µM (active).

As to `OC(C#CCN1CCCC1)(c1ccccc1)c1ccccc1`, the Potency was 13.5 µM (active).

Another experiment deals with DIV30. Described as above. The settings on record: P. falciparum in erythrocytes, SYBR Green DNA, 72 h; series mostly up to 28.7 µM; activity, negative = inhibition: at the top concentration. In outline:
as §1
`CC(C)(C)CC(C)(C)c1ccc(O)c(-n2nc3ccccc3n2)c1`: the “activity, negative = inhibition” value was -2.8% (inactive). On the same count and under the same terms, then `CN1CCN(C2=Nc3cc(F)ccc3Cc3ccccc32)CC1`, with -17.8% (inactive); and `CC[N+](C)(CC)CCOC(=O)C(O)(c1ccccc1)C1CCCCC1` (stereo not given), with -22.6% (inactive).

Take `Cc1ccc2c(Br)cc(Br)c(O)c2n1`: the Potency was 16.9 µM (active). For the compound `NCCNc1cccc2ccccc12`, the “activity, negative = inhibition” value was -4.51% (inactive).

Consider `CN1CCN(c2cc3c(cc2F)c(=O)c(C(=O)O)cn3-c2ccc(F)cc2)CC1`, for which the “activity, negative = inhibition” value was -19.7% (inactive). On the same count and under the same terms, then `CC(=O)O[C@H]1C[C@@H]2CC[C@@H]3[C@H](CC[C@@]4(C)[C@H]3C[C@H]([N+]3(C)CCCCC3)[C@@H]4OC(C)=O)[C@@]2(C)C[C@@H]1N1CCCCC1`, with -2.43% (inactive). Regarding `Oc1c(Cl)cc(Cl)c(Cl)c1Cc1c(O)c(Cl)cc(Cl)c1Cl`, the Potency is 13.5 µM (active). Take `COC(=O)C(c1ccccc1Cl)N1CCc2sccc2C1` (stereo not given): the “activity, negative = inhibition” value was -19.6% (inactive). On the same count and under the same terms, then `COc1cc(O)c(C(=O)c2ccccc2)cc1S(=O)(=O)O`, with -16.4% (inactive); and `Cc1cc2c(OCC(CNC(C)(C)C)OC(=O)c3ccccc3)cccc2[nH]1` (stereo not given), with -8.46% (inactive). The same measure, in the same setting: then `CCN(CC)CCOC(=O)C1(c2ccccc2)CCCC1`, with -30.8% (inactive); and `NC1CCN(c2nc3c(cc2F)c(=O)c(C(=O)O)cn3-c2ccc(F)cc2F)C1` (stereo not given), with -27.4% (inactive); and `NC(=O)C1(N2CCCCC2)CCN(CCCC(=O)c2ccc(F)cc2)CC1`, with -2.33% (inactive). On the same count and under the same terms, then `CCC(C(=O)OCCOCCN(CC)CC)c1ccccc1` (stereo not given), with -13.3% (inactive); and `CN1CCN(c2c(F)cc3c(=O)c(C(=O)O)cn4c3c2SCC4)CC1`, with -8.89% (inactive). For the compound `C[N+]1(C)CCC(=C(c2ccccc2)c2ccccc2)CC1`, the “activity, negative = inhibition” value is -22.2% [at 12.8 µM] (inactive). With `CC1CCc2c(N3CCC(O)CC3)c(F)cc3c(=O)c(C(=O)O)cn1c23` (stereo not given), the “activity, negative = inhibition” value is -4.44% (inactive). Same read-out and setting: with `O=[N+]([O-])c1cccc(S(=O)(=O)NCCNS(=O)(=O)c2cccc([N+](=O)[O-])c2)c1` the figure was -8.01% (inactive); with `CCCCCCCCCCCCOCCOCCOCCOCCOCCOCCOCCOCCOCCO`, -4.68% (inactive).

As to `C#C[C@]1(OC(C)=O)CC[C@H]2[C@@H]3CCC4=C/C(=N/O)CC[C@@H]4[C@H]3CC[C@@]21CC`, the “activity, negative = inhibition” value is -10% (inactive).
